# PubChem BioAssay AID602329 (Broad Institute, 2012)
# The campaign covered roughly 360,000 compounds. About 510 (0.14%) were called active. The sample as a whole holds a higher share of actives than the screen did. Values without a mark were called inactive.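 The calls were made as follows: active = mean normalized replicate activity at least 40 and at least half of replicates scoring 40 or more; inconclusive = only one of the two criteria met; inactive = mean below 40 and under half of replicates reaching 40.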
# Molecular target: DNA repair and recombination protein RAD54-like (Homo sapiens) (UniProt Q92698)
# Sequence (Q92698 whole entry, looked up): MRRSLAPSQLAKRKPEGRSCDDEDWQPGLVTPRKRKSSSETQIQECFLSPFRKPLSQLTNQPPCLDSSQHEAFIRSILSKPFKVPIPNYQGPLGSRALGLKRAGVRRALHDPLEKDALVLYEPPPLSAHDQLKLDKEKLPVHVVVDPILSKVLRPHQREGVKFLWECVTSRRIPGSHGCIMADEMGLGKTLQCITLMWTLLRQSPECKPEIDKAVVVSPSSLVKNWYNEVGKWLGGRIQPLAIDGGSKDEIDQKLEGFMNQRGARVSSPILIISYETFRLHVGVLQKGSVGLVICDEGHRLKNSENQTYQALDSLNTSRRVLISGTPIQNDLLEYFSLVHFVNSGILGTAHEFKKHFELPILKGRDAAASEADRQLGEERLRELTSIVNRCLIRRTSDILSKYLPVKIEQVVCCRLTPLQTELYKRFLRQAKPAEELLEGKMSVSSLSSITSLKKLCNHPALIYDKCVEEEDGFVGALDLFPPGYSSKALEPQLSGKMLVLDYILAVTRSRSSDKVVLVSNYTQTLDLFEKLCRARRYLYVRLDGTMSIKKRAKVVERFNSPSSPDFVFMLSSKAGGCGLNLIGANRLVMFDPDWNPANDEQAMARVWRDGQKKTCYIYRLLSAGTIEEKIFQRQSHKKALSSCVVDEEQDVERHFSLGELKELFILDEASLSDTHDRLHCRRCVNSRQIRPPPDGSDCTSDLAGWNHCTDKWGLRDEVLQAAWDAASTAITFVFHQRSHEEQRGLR
# Experiment: RAD54 Holliday junction migration blockers – biochemical, fluorescence, single point, primary screen (AID 602329);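 also: 0% = median of neutral control wells and 100% = median of positive control wells; inhibitors cause a drop in the FAM fluorescence signal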
# Conditions: RAD54 Holliday junction branch migration, FAM/BHQ fluorescence; at 10.4 µM; stronger effect = higher value
row,Compound,inhibition
1,O=C(CC1CC1)Nc1ccc2c(c1)[C@@H]1C[C@@H](CC(=O)NC3CCCCC3)O[C@H](CO)[C@@H]1O2,-1.82%
2,C[C@@H]1CN([C@@H](C)CO)C(=O)c2ccccc2-c2ccccc2CO[C@H]1CN(C)C(=O)Nc1ccccc1,2.07%
3,CO[C@H]1CN(C)C(=O)c2ccc(NC(=O)c3cc(C)on3)cc2OC[C@H](C)N(C)C[C@H]1C,-1.45%
4,COCC(=O)Nc1ccc2c(c1)C(=O)N(C)C[C@@H](OC)[C@H](C)CN(C(=O)CC1CC1)[C@H](C)CO2,3.23%
5,CC1CCc2sc3nc(N4CCN(CCO)CC4)n4ncnc4c3c2C1 (configuration not stated),53.7% (active)
6,C[C@@H]1CN([C@@H](C)CO)C(=O)c2cc(NC(=O)Nc3ccc(C(F)(F)F)cc3)ccc2O[C@@H](C)CCCCO[C@H]1CN(C)C(=O)CCCN(C)C,25%
7,CN1c2ccc(Br)cc2[C@@H]2[C@@H](CCN2S(=O)(=O)c2ccc(F)cc2)[C@@H]1CO,-1.32%
8,Cc1ccc(S(=O)(=O)c2cc3c(=O)n4cccc(C)c4nc3n(CCc3ccccc3)c2=N)cc1C,0.033%
9,COc1cccc2sc3cc(NCC[C@@H]4CCCN4C)ccc3c(=O)c12,94% (active)
10,CCCNC(=O)C[C@@H]1CC[C@H]2[C@@H](COC[C@@H](O)CN2Cc2ccccc2F)O1,6.11%
11,COc1ccc(NC(=O)Nc2ccc3c(c2)CC(=O)N([C@@H](C)CO)C[C@@H](C)[C@@H](CN(C)Cc2ccc(Cl)c(Cl)c2)O3)cc1,12.1%
12,O=C1c2ccccc2C(=O)c2c1cccc2N1CCN(CCO)CC1,84.2% (active)
13,O=C(C[C@@H]1C=C[C@@H](NC(=O)c2cccnc2)[C@H](CO)O1)NCCN1CCCCC1,0.617%
14,O=C(C[C@@H]1C[C@@H]2c3cc(NC(=O)Cc4ccncc4)ccc3O[C@@H]2[C@H](CO)O1)NCc1cccc(F)c1,-0.719%
15,CCCCCn1c(=O)c(C(=O)OCC)c(Cl)c2ccccc21,0.614%
16,CNC[C@H]1Oc2cc(C#Cc3ccccc3)ccc2S(=O)(=O)N([C@@H](C)CO)C[C@@H]1C,1.19%
17,CCCN(C)C[C@H]1Oc2cc(-c3ccc(C)cc3)ccc2S(=O)(=O)N([C@H](C)CO)C[C@H]1C,-15%
18,CCOCCCNC(=O)c1cc2c(=O)n3ccccc3nc2s1,10.2%
19,O=C(Nc1cc(F)ccc1F)N1C[C@H]2[C@@H](c3ccccc31)[C@@H](CO)N2C(=O)c1ccccc1,8.71%
20,CCC(=O)N(C)C[C@H]1Oc2ncc(C#C[C@@H](C)O)cc2C(=O)N([C@@H](C)CO)C[C@H]1C,0.495%
21,COc1ccccc1-c1ccc2n(c1=O)C[C@H]1[C@H](CO)[C@@H](C(=O)N[C@@H](C)c3ccccc3)[C@@H]2N1C,-1.98%
22,CCC(=O)N1C[C@H](C)[C@H](OC)CN(C)C(=O)c2ccc(NC(=O)c3cnccn3)cc2OC[C@@H]1C,-7.7%
23,C#CCOCCOCCOCCNc1nc(N2CCN(C(=O)C([C@@H](C)O)n3cc([C@@H](N)CCCCN)nn3)CC2)nc(N2CCN(C(=O)[C@H](CCCCN)n3cc(CN)nn3)CC2)n1 (some centres not stated),69.5% (active)

row,Compound,inhibition
1,C[C@H](CO)N1C[C@H](C)[C@H](CN(C)C(=O)Nc2ccccc2)Oc2c(NC(=O)Nc3ccc(C(F)(F)F)cc3)cccc2C1=O,0.373%
2,COC(=O)c1c(NC(=O)c2ccc(S(=O)(=O)N3CCOCC3)cc2)sc2c1CCN(C(C)C)C2,75% (active)
3,C[C@H]1CN([C@@H](C)CO)C(=O)c2cc(C#CCN(C)C)cnc2O[C@H]1CN(C)C(=O)Cc1ccccc1,3.35%
4,COc1ccc(NC(=O)N(C)C[C@H]2OCCCC[C@@H](C)Oc3ccc(NC(=O)c4ccncc4)cc3C(=O)N([C@@H](C)CO)C[C@H]2C)cc1,2.64%
5,COc1cccc(NC(=O)C[C@@H]2CC[C@H]3[C@@H](COc4ccc(NC(=O)C5CCOCC5)cc4C(=O)N3C)O2)c1,-1.97%
6,O=C(NCCCN1CCOCC1)c1cc(-c2ccccc2F)no1,-15.8%
7,O=C(NCCCN1CCOCC1)c1cc(-c2cccc(O)c2)on1,10.7%
8,Cc1cc(Nc2cc(N3CCN(C)CC3)nc(Sc3ccc(NC(=O)C4CC4)cc3)n2)n[nH]1,17.6%
9,CCCNC(=O)N(C)C[C@H]1Oc2ncc(-c3ccc(C(=O)N(C)C)cc3)cc2C(=O)N([C@@H](C)CO)C[C@@H]1C,-0.543%
10,O=c1oc2c(CN3CCCCC3)c(O)ccc2c2c1CCCCC2,3.11%
11,CN1C(=O)c2cc(NS(=O)(=O)c3ccccc3F)ccc2OC[C@@H]2O[C@@H](CC(=O)NC3Cc4ccccc4C3)CC[C@@H]21,-2.97%
12,C/C=C/c1cnc2c(c1)C(=O)N([C@@H](C)CO)C[C@H](C)[C@H](CN(C)C(=O)CN1CCOCC1)O2,2.37%
13,C[C@@H]1CN([C@@H](C)CO)C(=O)c2cc(NS(=O)(=O)c3ccccc3)ccc2O[C@@H](C)CCCCO[C@H]1CN(C)C(=O)C1CCCCC1,-16.2%
14,CO[C@H]1CC[C@H]2CCOc3c(C#N)cccc3C(=O)N(C)CC3(CCCCC3)CC(=O)N(C)C[C@@H]1O2,-12.8%
15,Cc1cccn2c(=O)c3cc(C#N)c(=NC(=O)c4cccnc4)n(CC4CCCO4)c3nc12 (configuration not stated),-4.7%
16,C[C@H](O)C#Cc1cnc2c(c1)C(=O)N([C@H](C)CO)C[C@@H](C)[C@@H](CN(C)C(=O)Nc1ccc(C(F)(F)F)cc1)O2,-3.33%
17,CC(C)NC(=O)N(C)C[C@@H]1Oc2ncc(-c3ccc(C(=O)N(C)C)cc3)cc2C(=O)N([C@H](C)CO)C[C@H]1C,-0.445%
18,CC(=O)N(C)C[C@H]1Oc2cc(C#Cc3ccccc3F)ccc2S(=O)(=O)N([C@H](C)CO)C[C@@H]1C,2%
19,CO[C@@H](CN(C)C(=O)c1ccc2c(c1)OCO2)[C@@H](C)CN([C@H](C)CO)S(=O)(=O)c1ccccc1,2.31%
20,Cc1ccc2nc3c(cc(C(=O)NCCc4ccccc4)c(=N)n3CC3CCCO3)c(=O)n2c1 (configuration not stated),12.1%
21,CC(C)NC(=O)Nc1ccc2c(c1)C(=O)N([C@H](C)CO)C[C@@H](C)[C@@H](CN(C)Cc1ccncc1)O2,-0.866%
22,O=C(CCCN1C(=O)c2cccc3cccc(c23)C1=O)N1CCN(Cc2ccc3c(c2)OCO3)CC1,8.9%
23,CCC(=O)Nc1ccc2c(c1)C(=O)N(C)C[C@H](OC)[C@@H](C)CN(Cc1cccnc1)[C@H](C)CO2,-1.44%

row,Compound,inhibition
1,COc1cccc(C#Cc2ccc([C@H]3[C@@H](CO)N(C(=O)c4ccccn4)[C@H]3C#N)cc2)c1,-3.06%
2,C=CC(=O)Nc1ccc(Nc2ccnc(Nc3ccc(N4CCN(C)CC4)cc3)n2)cc1,81.2% (active)
3,C[C@@H]1CN([C@@H](C)CO)S(=O)(=O)c2ccc(-c3ccccc3F)cc2O[C@H]1CN(C)Cc1cncnc1,-6.21%
4,CC(C)NC(=O)N(C)C[C@H]1Oc2ncc(-c3ccccc3F)cc2C(=O)N([C@@H](C)CO)C[C@@H]1C,-5.71%
5,CN(C)C(=O)C[C@@H]1C[C@@H]2c3cc(NC(=O)NC4CCCCC4)ccc3O[C@@H]2[C@H](CO)O1,-2.4%
6,C[C@H]1CN([C@@H](C)CO)C(=O)c2cc(NC(=O)C3CC3)ccc2O[C@@H]1CN(C)S(=O)(=O)c1cn(C)cn1,-0.446%
7,C[C@@H]1CN([C@@H](C)CO)C(=O)c2cc(-c3ccncc3)cnc2O[C@@H]1CN(C)C(=O)C1CCCCC1,-1.52%
8,CNC(=O)C[C@H]1CC[C@H]2[C@@H](COc3ccc(NC(=O)c4cccc(OC)c4)cc3C(=O)N2C)O1,7.1%
9,C#Cc1ccc([C@H]2C=C(C(=O)O)O[C@@H](OCC)[C@@H]2CCCO)cc1,-9.94%
10,COCCCn1c(C(=O)NC2CCCCC2)cc2c(=O)n3cccc(C)c3nc21,-1.16%
11,COc1cccc(C(=O)Nc2ccc3c(c2)C(=O)N(C)[C@@H]2CC[C@@H](CC(=O)NCCCN4CCOCC4)O[C@@H]2CO3)c1,8.84%
12,CN1c2ccc(-c3ccccc3)cc2[C@@H]2[C@@H](CCN2C(=O)c2ccccc2F)[C@@H]1CO,4.56%
13,Cc1nc2ccccc2c2oc(C(=O)NCCCN3CCC(C)CC3)cc12,55.2% (active)
14,Cc1ccc(S(=O)(=O)Nc2ccc3c(c2)C(=O)N([C@@H](C)CO)C[C@H](C)[C@@H](CN(C)C(=O)Nc2ccc(F)cc2)OCCCC[C@H](C)O3)cc1,8.58%
15,C[C@@H]1CN([C@@H](C)CO)C(=O)c2cccc(NS(=O)(=O)c3ccccc3)c2O[C@@H]1CN(C)S(=O)(=O)c1ccc(F)cc1,-8.79%
16,OC[C@@H]1[C@H](c2ccc(C3=CCCC3)cc2)[C@H]2CN(Cc3ccncc3)CCCCN12,1.55%
17,CCN(CC)CCNc1ccc(Cl)cc1[N+](=O)[O-],7.16%
18,CC(C)CC#Cc1cnc2c(c1)C(=O)N([C@@H](C)CO)C[C@@H](C)[C@@H](CN(C)S(=O)(=O)c1cccs1)O2,12.1%
19,COc1ccc(CN(C)C[C@@H]2Oc3ccc(NC(=O)NC(C)C)cc3C(=O)N([C@@H](C)CO)C[C@H]2C)cc1,56.8% (active)
20,Cc1cc(C)c2nc3nc(C)cc(C)c3c(N)c2c1,96% (active)
21,CO[C@@H]1CN(C)C(=O)c2cc(NS(=O)(=O)c3ccc(Cl)cc3)ccc2OC[C@H](C)NC[C@@H]1C,-8.54%
